# “And” between values parts separate entries of the source, which are not always exact repeats. Equal entries are not always repeated. Results filed as inconclusive are left out. Where a structure was tested more than once in an assay, its records may differ in their call. The source made the active and inactive calls. The call rests on the fitted dose curve; in most records, active means well fitted inhibition curve with a large enough effect; inconclusive means small, poorly fitted or top-dose-only effect; inactive means no such curve, though single readings can be large or run the other way.
# Experiment: Primary qHTS for inhibitors of nuclear receptor binding SET domain protein 2 (NSD2) in an RCH-ACV wild type WT cells (2C) (AID 1645877); further: nearly all actives have a fitted effect of over 70% in size
# Settings: RCH-ACV (leukaemia line) NSD2 WT (2C) viability, CellTiter-Glo, 72 h; series mostly up to 44.9 µM; activity change, negative = cell killing: at the top concentration
# Description: Assay Provider: Jonathan D. Licht, MD
# University of Florida College of Medicine, Gainesville, FL
# Mutations in epigenetic regulators are common in relapsed pediatric acute lymphoblastic leukemia (ALL). Here, we uncovered the mechanism underlying the relapse of ALL driven by an activating mutation of the NSD2 histone methyltransferase (p.E1099K). […] Correction of this mutation restored glucocorticoid sensitivity. The transcriptional response to glucocorticoids was blocked in NSD2 mutant cells due to depressed glucocorticoid receptor (GR) levels and the failure of glucocorticoids to autoactivate GR expression. […] Pre-treatment of NSD2 p.E1099K cell lines and PDX samples with PRC2 inhibitors reversed glucocorticoid resistance in vitro and in vivo.
# High-throughput drug screening of isogenic RCH-ACV cell lines was performed at the National Center for Advancing Translational Science (NCATS), National Institutes of Health as previously described (1). Briefly, isogenic RCH-ACV NSD2 p.E1099K mutant (9B) and WT cells (2C) were plated at 500 cells/well in a 1536-well plate with a 72-hour incubation with compounds prior to addition of CellTiter-Glo to assess cell viability. NCATS libraries screened include: NPC, MIPE 5.0, Kinase and NPACT. To determine compound activity in the qHTS assay, the concentration-response data for each sample was plotted and modeled by a four-parameter logistic fit yielding IC50 and efficacy (maximal response) values. The area under the curve (AUC) of the dose-response curve ensures both efficacy (magnitude of cell killing) and potency (concentration that elicits cell killing) are accounted for in the analysis of activity.
# 1. Tobie D Lee, Olivia W Lee, Kyle R Brimacombe, Lu Chen, Rajarshi Guha, Sabrina Lusvarghi, Bethilehem G Tebase, Carleen Klumpp-Thomas, Robert W Robey, Suresh V Ambudkar, Min Shen, Michael M Gottesman, Matthew D Hall. A High-Throughput Screen of a Library of Therapeutics Identifies Cytotoxic Substrates of P-glycoprotein. Mol Pharmacol. 2019, Nov;96(5):629-640.
# On the % scale 0 is the no-effect control and ±100 the full control effect.
SMILES,Potency,"activity change, negative = cell killing",outcome
O=C(N[C@@H](c1ccccc1)[C@@H]1CCCCN1)c1cccc(C(F)(F)F)c1Cl,16.6 µM (active),–,–
Cc1cccc(Nc2nc(-c3ccncc3)cs2)c1,10.3 µM (active) and 13.2 µM (active),–,–
O=C1c2ccccc2-[n+]2ccc3c([nH]c4ccccc43)c21,1.32 µM (active),–,–
COc1ccc(-c2cc(=O)c3c(O)cc(O)cc3o2)cc1O,14.8 µM (active),–,–
CC(C(=O)O)c1ccc(-c2ccccc2)c(F)c1 (stereo not given),–,-11.8% (inactive),–
CC(C)=CC[C@@H](O)C1=CC(=O)c2c(O)ccc(O)c2C1=O,20.9 µM (active),–,–
Clc1ccc(Cn2c(CN3CCCC3)nc3ccccc32)cc1,inactive and 18.6 µM (active),–,–
CN(C[C@@H]1COCCO1)S(=O)(=O)Nc1ccc2ccc3ncc(-c4cnn(C)c4)cc3c(=O)c2c1,6.49 µM (active),–,–
Cc1cnc(C(=O)O)c[n+]1[O-],–,–,inactive
COc1cc2nc(-c3ccc(N4CCN(C)CC4)cc3)nc(NCCN3CCOCC3)c2cc1OC,2.09 µM (active),–,–
O=C(NOCC(O)CO)c1cc(Br)c(F)c(F)c1Nc1ccc(I)cc1F (stereo not given),20.9 µM (active),–,–
COc1ccc(C2Sc3ccccc3N(CCN(C)C)C(=O)C2OC(C)=O)cc1 (stereo not given),–,4.47% [at 17.3 µM] (inactive),–
NC(=O)c1ccc2nc(-c3ccc(Oc4ccc(Cl)cc4)cc3)[nH]c2c1,16.6 µM (active) and 16.4 µM (active),–,–
C=C1C(=O)[C@@]23C(CC[C@@H]1[C@H]2O)[C@@]12CO[C@]3(O)[C@@H](O)[C@@H]1C(C)(C)CC[C@@H]2O (stereo not given in full),1.48 µM (active),–,–
CO[C@@H](C(=O)N1Cc2[nH]nc(NC(=O)c3ccc(N4CCN(C)CC4)cc3)c2C1)c1ccccc1,58 nM (active) and 52.5 nM (active),–,–
CC(C)(Cc1ccc2ccccc2c1)NC[C@@H](O)COc1cccc(Cl)c1C#N,6.61 µM (active),–,–
CNC(=O)c1ccc2cc(C3(O)CCn4cncc43)ccc2c1 (stereo not given),–,-1.95% (inactive),–
N[C@H](CSC(c1ccccc1)(c1ccccc1)c1ccccc1)C(=O)O,–,-6.92% (inactive),–
O=C(O)c1cc(O)c2c(c1)C(=O)c1cccc(O)c1C2=O,–,–,inactive
Clc1ccc(C(c2ccc(Cl)cc2)n2cc[n+](CC(OCc3ccc(Cl)cc3Cl)c3ccc(Cl)cc3Cl)c2)cc1 (stereo not given),5.25 µM (active),–,–

SMILES,Potency,"activity change, negative = cell killing",outcome
O=C(O)c1c(Cl)c(Cl)c(Cl)c(Cl)c1-c1c2cc(I)c(=O)c(I)c-2oc2c(I)c(O)c(I)cc12,9.34 µM (active),–,–
CC(C)(C(=O)NCC(F)(F)C(F)(F)F)C(=O)N[C@@H]1C(=O)Nc2ccccc2-c2ccccc21,–,-15.8% (inactive),–
CC[C@]1(O)C[C@@H]2CN(CCc3c([nH]c4ccccc34)[C@@](C(=O)OC)(c3cc4c(cc3OC)N(C)[C@H]3[C@@](O)(C(=O)OC)[C@H](OC(C)=O)[C@]5(CC)C=CCN6CC[C@]43[C@@H]65)C2)C1,26.6 nM (active) and 53.1 nM (active) and 36.5 nM (active),–,–
C[N+](C)(C)CC(=O)O,inactive,–,–
O=C(CCN1CCN(C(=O)OCc2cc(Cl)cc(Cl)c2)CC1)c1ccc2[nH]c(=O)oc2c1,14.5 µM (active) and 18.6 µM (active),–,–
CC(C)C(C)C=CC(C)C1CCC2C3=CC=C4CC(O)CCC4(C)C3CCC21C (stereo not given),–,–,inactive
O=C(O)c1cc(-c2ccccc2)nc2ccccc12,inactive,–,–
O=C1C(Cl)=C(NCCN2CCOCC2)C(=O)c2ncccc21,3.32 µM (active),–,–
NC(=O)[C@@H](CCC(F)(F)F)N(Cc1ccc(-c2ncon2)cc1F)S(=O)(=O)c1ccc(Cl)cc1,23.5 µM (active),–,–
COc1ccc2cccc(CCNC(C)=O)c2c1,inactive,–,–
CN1CCN(CCOc2cc(OC3CCOCC3)c3c(Nc4c(Cl)ccc5c4OCO5)ncnc3c2)CC1,5.15 µM (active) and 2.95 µM (active),–,–
COc1ccc2c(Oc3ccc(NC(=O)c4c(C)n(CC(C)(C)O)n(-c5ccccc5)c4=O)cc3F)ccnc2c1,14.5 µM (active),–,–
CCc1ccc(OCc2ccccc2C(=O)Nc2ccc3nc(C)cc(N)c3c2)cc1,2.95 µM (active),–,–
CCCCCNC(=O)N1CCC(CN(Cc2ccc(Cl)cc2)Cc2ccc([N+](=O)[O-])s2)C1 (stereo not given),–,-15% (inactive),–
CC1(C)CCC(CN2CCN(c3ccc(C(=O)NS(=O)(=O)c4ccc(NCC5CCOCC5)c([N+](=O)[O-])c4)c(Oc4cnc5[nH]ccc5c4)c3)CC2)=C(c2ccc(Cl)cc2)C1,12.6 µM (active) and inactive,–,–
N#C[C@H]1C[C@H]2C[C@@H]2N1C(=O)[C@@H](N)C12CC3CC(CC(O)(C3)C1)C2,–,5.39% (inactive),–
CCCCC1C(=O)N(c2ccccc2)N(c2ccccc2)C1=O,–,-21.8% (inactive),–
COCCOc1nc(-c2ccc(Cl)c(Cl)c2)n(-c2ccc(NC(=O)CCl)cc2)n1,1.32 µM (active),–,–
CC(C)n1nc(-c2ccc3oc(N)nc3c2)c2c(N)ncnc21,36.5 nM (active) and 33.2 nM (active),–,–
CC(=O)N(C)C1(c2ccccc2)CCN(CCC[C@]2(c3ccc(Cl)c(Cl)c3)CCCN(C(=O)c3ccccc3)C2)CC1,5.78 µM (active),–,–
